Among the data in PubChem BioAssay (NCATS) are Potency values, retold here.

Inconclusive results are not listed. Active and inactive are the calls of the source. Calls come from the whole dose curve; as a rule, active = well fitted curve in the direction sought with a large enough effect; inconclusive = small, poorly fitted or top-dose-only effect, or another doubt; inactive = no such curve, though single readings can be large; an effect the other way counts as inactive or inconclusive.

The target of one test is Furin (Homo sapiens) (UniProt P09958). As to the kind of experiment: Furin counterscreen qHTS for Zika virus inhibitors (AID 1347149). Note: nearly all actives have a fitted effect of over 70% in size. Note: potency is the fitted concentration of half-maximal effect. An outline of the steps: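 Fluorogenic cleavage of BOC-RVRR-AMC (2 microM final, Km ~15 µM) was monitored (ex 340, em 450 nm) at 37C after 15 min RT preincubation of 5 nM furin with compounds in HEPES pH 7.0 buffer with CaCl2 and Triton X-100. Percent inhibition was fitted to a 4-parameter Hill curve.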
Chain of Furin (Homo sapiens) (P09958 whole entry, looked up): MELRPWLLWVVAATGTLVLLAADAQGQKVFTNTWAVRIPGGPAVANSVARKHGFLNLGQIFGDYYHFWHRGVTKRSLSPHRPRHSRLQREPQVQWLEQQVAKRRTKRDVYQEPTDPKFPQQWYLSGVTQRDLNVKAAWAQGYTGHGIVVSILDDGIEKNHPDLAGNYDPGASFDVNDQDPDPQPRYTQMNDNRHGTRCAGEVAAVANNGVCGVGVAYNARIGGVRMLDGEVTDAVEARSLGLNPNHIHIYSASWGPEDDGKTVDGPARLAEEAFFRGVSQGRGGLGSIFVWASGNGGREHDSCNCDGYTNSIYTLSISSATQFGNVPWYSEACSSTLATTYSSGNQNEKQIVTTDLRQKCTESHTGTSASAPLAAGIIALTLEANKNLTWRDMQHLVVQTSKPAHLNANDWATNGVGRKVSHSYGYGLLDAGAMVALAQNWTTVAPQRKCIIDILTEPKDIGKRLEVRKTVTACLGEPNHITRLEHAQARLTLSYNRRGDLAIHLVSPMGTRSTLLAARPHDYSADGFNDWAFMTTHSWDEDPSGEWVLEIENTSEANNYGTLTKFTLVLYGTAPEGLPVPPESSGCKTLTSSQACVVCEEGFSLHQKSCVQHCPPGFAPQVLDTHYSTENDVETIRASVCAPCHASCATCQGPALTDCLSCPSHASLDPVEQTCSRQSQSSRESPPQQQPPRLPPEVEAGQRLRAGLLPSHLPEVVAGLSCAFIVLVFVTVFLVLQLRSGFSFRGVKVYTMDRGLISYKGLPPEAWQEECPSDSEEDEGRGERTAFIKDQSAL

For test [1], the system named is Zika virus NS2B-NS3 protease (linked construct). As to the kind of experiment: Confirmatory screen NINDS AMC qHTS for Zika virus inhibitors (AID 1347152). Note: nearly all actives have a fitted effect of over 70% in size. Note: potency is the fitted concentration of half-maximal effect. An outline of the steps:
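IC50s from 4-parameter Hill fits of percent inhibition, based on AMC fluorescence gain (340/450 nm) over 15 min with 10 microM Bz-Nle-KRR-AMC. Enzyme: 1 nM linked NS2B-NS3 in Tris-HCl pH 8.0; 15-min compound preincubation.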

Test [2] is described as follows: qHTS of pediatric cancer cell lines to identify multiple opportunities for drug repurposing: Confirmatory screen for LAN-5 cells (AID 1347113). Note: nearly all actives have a fitted effect of over 65% in size. Note: potency is the fitted concentration of half-maximal effect. The gist of the method: (§1)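 Viability after 48 h compound treatment at 37C, 500-1,000 cells/well, read as ATP luminescence with CellTiter-Glo. Primary screens used 11-point (MIPE, 0.78 nM-46 µM) or 8-point (NPC, 0.59 nM-46 µM) final concentrations; follow-up screens used 11-point dilutions.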

Test [3] can be described thus: qHTS of pediatric cancer cell lines to identify multiple opportunities for drug repurposing: Confirmatory screen for SJ-GBM2 cells (AID 1347116). Note: nearly all actives have a fitted effect of over 60% in size. Note: potency is the fitted concentration of half-maximal effect. The gist of the method: (§2)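 Viability measured as metabolically active cells via CellTiter-Glo luminescence following 48 hours of compound exposure, 11-point dilutions in confirmatory testing. 500-1,000 cells/well plated 5 hours before dosing; controls were DMSO and 2.3 µM bortezomib.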

Test [4] in a line: qHTS of pediatric cancer cell lines to identify multiple opportunities for drug repurposing: Confirmatory screen for TC32 cells (AID 1347118).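 Note: potency is the fitted concentration of half-maximal effect; cells exposed to compound for 48 h before the read; nearly all actives have a fitted effect of over 65% in size.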 The gist of the method: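 TC32 cells, 500-1,000/well in growth medium, compound-treated 48 h at 37 °C; viability from CellTiter-Glo luminescence. Primary screen: MIPE 11-point (0.78 nM–46 µM final), NPC 8-point (0.59 nM–46 µM final); confirmatory at 11-point dilutions.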

A short description of test [5]: qHTS of pediatric cancer cell lines to identify multiple opportunities for drug repurposing: Confirmatory screen for MG 63 (6-TG R) cells (AID 1347119). Note: nearly all actives have a fitted effect of over 55% in size. Note: potency is the fitted concentration of half-maximal effect. An outline of the steps:
as §1

A short description of test [6]: qHTS of pediatric cancer cell lines to identify multiple opportunities for drug repurposing: Confirmatory screen for U-2 OS cells (AID 1347122). Note: nearly all actives have a fitted effect of over 65% in size. Note: potency is the fitted concentration of half-maximal effect. The gist of the method:
as §1

Test [7] can be described thus: qHTS of pediatric cancer cell lines to identify multiple opportunities for drug repurposing: Confirmatory screen for Rh41 cells (AID 1347123).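 Note: 48 h compound exposure; nearly all actives have a fitted effect of over 60% in size.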 Note: potency is the fitted concentration of half-maximal effect. An outline of the steps:
as §1

Test [8] is described as follows: qHTS of pediatric cancer cell lines to identify multiple opportunities for drug repurposing: Confirmatory screen for OHS-50 cells (AID 1347128).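 Note: compound exposure lasted 48 h at 37 degrees C; nearly all actives have a fitted effect of over 55% in size.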 Note: potency is the fitted concentration of half-maximal effect. An outline of the steps:
as §1

The nature of test [9]: qHTS of pediatric cancer cell lines to identify multiple opportunities for drug repurposing: Confirmatory screen for SK-N-SH cells (AID 1347129).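 Note: cells exposed to compound for 48 h before viability read; nearly all actives have a fitted effect of over 60% in size.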 Note: potency is the fitted concentration of half-maximal effect. An outline of the steps: as §1
The nature of test [10]: qHTS of pediatric cancer cell lines to identify multiple opportunities for drug repurposing: Confirmatory screen for BT-37 cells (AID 1347117). Note: nearly all actives have a fitted effect of over 55% in size. Note: potency is the fitted concentration of half-maximal effect. The note with it: BT-37 pediatric cancer cells, viability; activity change, negative = cytotoxic: at 45.9 µM (top of the series). An outline of the steps: as §1
The nature of test [11]: qHTS of pediatric cancer cell lines to identify multiple opportunities for drug repurposing: Confirmatory screen for RD cells (AID 1347124).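 Note: cells exposed to compound for 48 h before viability readout; nearly all actives have a fitted effect of over 65% in size.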 Note: potency is the fitted concentration of half-maximal effect. The gist of the method: as §1
Test [12] can be described thus: qHTS of pediatric cancer cell lines to identify multiple opportunities for drug repurposing: Confirmatory screen for Rh18 cells (AID 1347125). Note: nearly all actives have a fitted effect of over 55% in size. Note: potency is the fitted concentration of half-maximal effect. An outline of the steps:
as §1

A short description of test [13]: qHTS of pediatric cancer cell lines to identify multiple opportunities for drug repurposing: Confirmatory screen for Rh30 cells (AID 1347126). Note: nearly all actives have a fitted effect of over 55% in size. Note: potency is the fitted concentration of half-maximal effect. An outline of the steps:
as §1

A short description of test [14]: qHTS of pediatric cancer cell lines to identify multiple opportunities for drug repurposing: Confirmatory screen for Saos-2 cells (AID 1347127). Note: nearly all actives have a fitted effect of over 60% in size. Note: potency is the fitted concentration of half-maximal effect. The gist of the method:
as §1

Test [15] in a line: qHTS of pediatric cancer cell lines to identify multiple opportunities for drug repurposing: Confirmatory screen for control Hh wild type fibroblast cells (AID 1347121). Note: nearly all actives have a fitted effect of over 70% in size. The gist of the method:
as §1

Test [16] in a line: qHTS of pediatric cancer cell lines to identify multiple opportunities for drug repurposing: Confirmatory screen for DAOY cells (AID 1347114). The gist of the method:
as §2

A short description of test [17]: qHTS of pediatric cancer cell lines to identify multiple opportunities for drug repurposing: Confirmatory screen for NB-EBc1 cells (AID 1347115).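 Note: potency is the fitted concentration of half-maximal effect; cells exposed to compound for 48 h before the viability read; nearly all actives have a fitted effect of over 45% in size.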 The gist of the method:
as §1

On to `C[C@H]1COc2c(N3CCN(C)CC3)c(F)cc3c(=O)c(C(=O)O)cn1c23`, for which the Potency (in the test with Furin (Homo sapiens); in [1]) was 24100 nM (active) each time.

Turning to `CNC(=O)c1cccc(-c2ccc3c(N4CCOC[C@H]4C)nc(N4CCOC[C@H]4C)nc3n2)c1`, the Potency in test [2] is 2330 nM (active); in test [3], 2610 nM (active); in test [4], 737 nM (active); in [5], 522 nM (active); in test [6], 261 nM (active); in [7], 585 nM (active). Further, the Potency in [8] is 6570 nM (active); in [9] it was 2640 nM (active). Further, the Potency entry (with Furin (Homo sapiens); in test [1]) was “inactive” in each case.

For `CS(=O)(=O)N1CCc2c(-c3cnc(N)nc3)nc(N3CCOCC3)nc21`, the Potency in test [2] was 1170 nM (active); in [3] it was 7370 nM (active); in [10], 5850 nM (active); in test [4] it was 1850 nM (active); in test [5], 585 nM (active); in [6], 1850 nM (active). In addition, the Potency is 1850 nM (active) in test [7]; 1310 nM (active) in test [11]; 1850 nM (active) in test [12]; 1470 nM (active) in test [13]; 2330 nM (active) in test [14]; 2930 nM (active) in [8]. The Potency in [9] was 2640 nM (active).

For `CC(=O)O[C@@]12CO[C@H]1C[C@H](O)[C@@]1(C)C(=O)[C@H](O)C3=C(C)[C@@H](OC(=O)C(O)[C@@H](NC(=O)OC(C)(C)C)c4ccccc4)C[C@@](O)([C@@H](OC(=O)c4ccccc4)[C@@H]21)C3(C)C` (stereo partly specified), the Potency entry in test [2], in [15], in [12] and in [13] was “inactive” each time. Further, the Potency in [4] was 5.9 nM (active); in test [5] it was 7.4 nM (active); in test [7] it was 10.4 nM (active); in [14] it was 13.1 nM (active); in [8], 23.3 nM (active).

On to `COc1cc(OC)c(C=CS(=O)(=O)Cc2ccc(OC)c(NCC(=O)O)c2)c(OC)c1`, for which the Potency in test [2] is 1170 nM (active); in test [16] it was 165 nM (active); in test [10] it was 657 nM (active); in test [4], 208 nM (active); in test [5], 208 nM (active); in test [6] it was 293 nM (active). In addition, the Potency in [7] is 293 nM (active); in test [14], 329 nM (active). Also, the Potency result in test [15], in test [12] and in test [13] was “inactive” each time.

Take `CCOC(=O)N1CCN([N+]([O-])=NOc2ccc([N+](=O)[O-])cc2C#N)CC1`: the Potency was 4650 nM (active) in test [2]; 2330 nM (active) in [16]; 3290 nM (active) in test [10]; 2330 nM (active) in [4]; 18500 nM (active) in [7]. Further, the Potency entry in [15] was “inactive”.

Regarding `COc1cc2ncnc(Nc3cccc(Br)c3)c2cc1OC`, the Potency in test [2] was 16500 nM (active); in test [3] it was 3690 nM (active); in [10], 18500 nM (active); in [4] it was 9270 nM (active); in test [7] it was 11700 nM (active); in test [8], 10400 nM (active). In addition, the Potency in test [9] is 20900 nM (active). Besides, the Potency entry in [15], in test [6] and in [14] was “inactive” throughout.

With `C=C1C(=CC=C2CCC[C@]3(C)[C@@H]([C@H](C)CCCC(C)(C)O)CC[C@@H]23)C[C@@H](O)C[C@@H]1O`, the Potency result in test [2], in [3], in [10], in test [15], in test [7] and in test [11] was “inactive” throughout. Moreover, the Potency result in test [12], in [13], in [14], in test [8] and in test [9] was “inactive” each time. In [17], the Potency was 2610 nM (active).

Regarding `COc1ccc(Nc2cc(-c3cnc(N)nc3)nc(N3CCOCC3)n2)cn1`, the Potency in test [2] was 2330 nM (active); in test [3], 2610 nM (active); in test [10] it was 10400 nM (active); in [4], 3690 nM (active); in [5] it was 1310 nM (active); in test [6] it was 9270 nM (active). Further, the Potency was 4140 nM (active) in test [7]; 2610 nM (active) in test [11]; 11700 nM (active) in [12]; 3290 nM (active) in test [14]; 6570 nM (active) in test [8]; 5900 nM (active) in [9]. Besides, the Potency entry in [15] was “inactive”.

With `CCc1cc(C(C)=NOCc2ccc(C3CCCCC3)c(C(F)(F)F)c2)ccc1CN1CC(C(=O)O)C1`, the results for the Potency in [4], in [14] and in test [8] were 9270 nM (active), 14700 nM (active) and 23300 nM (active), respectively. The Potency result in test [5], in [15], in [6], in test [11], in test [12] and in test [13] was “inactive” throughout.

For the compound `Cc1cc(Nc2ncc3c(n2)N(C)C(=O)N(c2cc(NC(=O)c4cccc(C(F)(F)F)c4)ccc2C)C3)n(C)n1`, the Potency in [2] is 465 nM (active); in test [16], 14700 nM (active); in test [4] it was 329 nM (active); in test [5] it was 465 nM (active); in [6], 369 nM (active); in test [7], 208 nM (active). In addition, the Potency in test [11] was 657 nM (active); in test [12], 737 nM (active); in test [14], 585 nM (active); in [9], 332 nM (active). Besides, the Potency entry in test [13] is “inactive”.
